SENP8 block-1: inhibitors of human SENP8 protease; actives 1.2% (n = 330,000); inhibition, % at 10 µM; AID 2540; purified SENP8, Z-RLRGG-aminoluciferin cleavage, luminescence; Q96LD8; in the data active = inhibition above about 50%
Target sequence (Q96LD8 whole entry, looked up): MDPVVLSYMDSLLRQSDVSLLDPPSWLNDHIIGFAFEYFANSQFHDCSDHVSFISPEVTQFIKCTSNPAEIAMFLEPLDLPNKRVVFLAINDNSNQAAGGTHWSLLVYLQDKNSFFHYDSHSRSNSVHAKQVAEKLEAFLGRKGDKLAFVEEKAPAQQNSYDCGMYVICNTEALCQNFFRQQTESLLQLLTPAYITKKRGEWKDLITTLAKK
AHR act: activates the human aryl hydrocarbon receptor; AHR-responsive luciferase reporter cells, luminescence; actives 2.5% (n = 320,000); activation, % at 5 µM; P35869; in the data active = activation above about 47%;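 note: 0% = vehicle wells and 100% = reference agonist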
EBI2 antag: antagonists of human EBI2 receptor; EBI2 beta-arrestin recruitment, luminescence, 7a,25-OHC stimulated; inhibition, % at 5 µM; actives 0.81% (n = 360,000); AID 651636; in the data active = inhibition above about 38%;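 note: enzyme fragment complementation signal reports receptor beta-arrestin coupling in cells; 0% = agonist plus DMSO wells and 100% = wells without agonist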
SENP8 block-2: inhibitors of human SENP8 protease; Q96LD8; recombinant SENP8, Nedd8 substrate fluorescence; inhibition, % at 20 µM; actives 0.64% (n = 360,000); in the data active = inhibition mostly above about 40%, no sharp cut-off; inactive = mostly below about 27%
SENP7 block: blocks the human protease SENP7 | recombinant SENP7, Z-RLRGG-aminoluciferin luminescence, 40 min | inhibition, % at 5 µM | actives 1.5% (n = 330,000) | AID 434973;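 active = inhibition above about 50% at the single test dose, limit read from the data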;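 note: plate controls were DMSO with enzyme for no effect and no enzyme buffer wells for full effect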
SENP6 inh: blocks the human protease SENP6; Q9GZR1; Recombinant SENP6 catalytic domain, aminoluciferin luminescence; inhibition, % at 10 µM; actives 1.8% (n = 330,000); AID 2599;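 active = inhibition above about 50% at the single tested dose, limit read from the data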;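 note: plate controls were DMSO wells with enzyme for no effect and DMSO wells lacking enzyme for full effect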
SENP8 conf: human SENP8 inhibition, confirmed; Recombinant SENP8, Z-RLRGG-aminoluciferin luminescence, 60 min; AID 488912; shares compounds with SENP7 block; actives 40% (n = 6,200); inhibition, % at 12.5 µM;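 active = mean inhibition across replicates above about 50%, limit read from the data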
SENP6 confirm: human SENP6 inhibition, confirmed | shares compounds with SENP7 block | recombinant SENP6, Z-RLRGG-aminoluciferin luminescence | inhibition, % at 12.5 µM | actives 58% (n = 6,200) | AID 488915
SENP7 conf: human SENP7 inhibition, confirmed | actives 69% (n = 6,200) | recombinant SENP7, Z-RLRGG-aminoluciferin luminescence, 40 min | inhibition, % at 12.5 µM | AID 488917 | shares compounds with SENP7 block
Casp3 SENP sel: inhibits human caspase-3 in SENP selectivity test; shares compounds with SENP7 block; purified caspase-3, Z-DEVD-aminoluciferin luminescence, 60 min; inhibition, % at 12.5 µM; actives 60% (n = 6,200); AID 488918;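 active = mean inhibition above about 50%, limit read from the data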;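 note: plate controls were enzyme with DMSO for no effect and wells without caspase-3 for full effect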
Target sequence (P42574 28-227 limits assumed): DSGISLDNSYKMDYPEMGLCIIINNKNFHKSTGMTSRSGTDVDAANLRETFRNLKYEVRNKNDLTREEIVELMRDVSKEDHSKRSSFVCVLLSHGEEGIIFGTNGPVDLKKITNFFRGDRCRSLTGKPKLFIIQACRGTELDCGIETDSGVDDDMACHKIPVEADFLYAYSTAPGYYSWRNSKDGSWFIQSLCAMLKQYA
Luc interf: luminescence interference (SENP counter-screen); shares compounds with SENP7 block; Pre-incubated SENP8/Z-RLRGG-aminoluciferin, luciferase luminescence interference; inhibition, % at 12.5 µM; actives 39% (n = 6,200);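 active = mean inhibition above about 50% when retested at one dose, limit read from the data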;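 note: plate controls were DMSO wells with completed reaction for no effect and substrate without enzyme for full effect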
* hit, by the source's call. In the library only some 5% were active in any assay of this set; here they are far more common.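 Rule for the calls, unless noted: active = mean inhibition above about 50% in the one-dose retest (limit read from the data); inactive = the rest.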

Cc1cn([C@H]2C[C@H](O)[C@@H](/C=C/C(=O)NCCc3ccc4c(c3)OCO4)O2)c(=O)[nH]c1=O was read as EBI2 antag -12.2 and SENP8 block-2 19.9.
Screening CCOC(=O)c1c(-c2cccc([N+](=O)[O-])c2)csc1NC(=O)CCCOc1ccccc1 returned AHR act -0.3, EBI2 antag 14.6 and SENP8 block-2 2.6.
`O=C(Nc1ccccc1C(=O)O)c1cccc(C(=O)Nc2ccccc2C(=O)O)c1` gave SENP8 block-1 71.3*, AHR act 1.4, EBI2 antag 0.5, SENP8 block-2 6.5, SENP7 block 9.6, SENP6 inh 80.3*, SENP8 conf 87.1*, SENP6 confirm 85.7*, SENP7 conf 97.8*, Casp3 SENP sel 88.3* and Luc interf 69.9*.
O=c1oc2cc(O)ccc2c2oc3cc(O)ccc3c12 was read as SENP8 block-1 69.2*, AHR act 0.5, EBI2 antag 5.7, SENP8 block-2 -375.5, SENP7 block 6.7, SENP6 inh 73.6*, SENP8 conf 44.7, SENP6 confirm 50.0, SENP7 conf 89.3*, Casp3 SENP sel 62.7* and Luc interf 12.4.
`O=C(Nc1nc2ccccc2[nH]1)c1ccc(F)cc1` gave SENP8 block-1 78.7*, AHR act 10.6, EBI2 antag -2.3, SENP8 block-2 1.6, SENP7 block 92.6*, SENP6 inh 94.4*, SENP8 conf 77.9*, SENP6 confirm 83.6*, SENP7 conf 98.5*, Casp3 SENP sel 93.8* and Luc interf 51.6*.
O=C(NCc1ccco1)c1cc(-c2ccc3c(c2)OCO3)on1 was read as SENP8 block-1 -5.6, AHR act 24.9, EBI2 antag -4.5, SENP8 block-2 -23.8, SENP7 block 53.4*, SENP6 inh -14.2, SENP8 conf -1.3, SENP6 confirm -5.7, SENP7 conf 22.5, Casp3 SENP sel 18.9 and Luc interf -2.2.
COc1cccc(C(=O)Nc2ccc(-c3nnc(-c4ccco4)o3)cc2)c1 was read as SENP8 block-1 -7.5, AHR act -3.8, EBI2 antag -6.3, SENP8 block-2 -231.4, SENP7 block 4.6 and SENP6 inh 5.2.
For CCCCOc1ccc(-c2cnc3ccccc3n2)cc1 the results were SENP8 block-1 90.9*, AHR act -7.2, EBI2 antag -0.9, SENP8 block-2 -407.0, SENP7 block 94.5*, SENP6 inh 96.1*, SENP8 conf 52.3*, SENP6 confirm 64.1*, SENP7 conf 55.3*, Casp3 SENP sel 82.7* and Luc interf 20.5.
Fc1cccc(/C=N/Nc2ccc3ccccc3n2)c1 was read as SENP8 block-1 91.4*, AHR act 16.5, EBI2 antag 7.1, SENP8 block-2 -107.3, SENP7 block 94.5*, SENP6 inh 95.3*, SENP8 conf 93.6*, SENP6 confirm 94.2*, SENP7 conf 100.4*, Casp3 SENP sel 81.7* and Luc interf 39.5.
O=C(Cn1nc(-c2ccccc2)ccc1=O)NCc1ccc(F)cc1 was read as SENP8 block-1 9.7, AHR act 2.0, EBI2 antag -1.5, SENP8 block-2 -19.8, SENP7 block 2.8 and SENP6 inh 7.3.

Screening results (PubChem)
